PubChem BioAssay AID1159580 (chemical genetic matrix, 2015)
Several values for one entry are separate records, joined by “and”; a condition that tells them apart may be missing. Identical values can stand only once. Screen size: about 5,500 compounds; about 2,000 (36%) were called active. Inconclusive results (about 18%) are left out. Rule as the data show it: active = normalized growth mostly below about 0.91 (no sharp cut-off); inconclusive = no clear call, values can overlap the other calls; inactive = mostly above about 0.92. The list shows a part of the results.

Experiment: chemical genetic growth profiling, strain panel (AID 1159580);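 also: tested at 20 µM; growth read once vehicle control cultures reached saturation at 30 °C; 1 = growth at the plate median or of vehicle wells; lower values mean less growth of the strain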
Details: growth OD

Measured: normalized growth

NS(=O)(=O)c1cc2c(cc1Cl)NC(C1CC3C=CC1C3)NS2(=O)=O (stereo unspecified)
inactive: S. cerevisiae deletion strains, locus YJR075W, strain HOC1, hits give low values 1.02 and 1.01 | S. cerevisiae deletion strains, locus YKL009W, strain mrt4, hits give low values 0.979 | S. cerevisiae deletion strains, locus YKL068W, hits give low values 0.995 | S. cerevisiae deletion strains, locus YKL085W, strain MDH1 (second series), hits give low values 0.946 | S. cerevisiae deletion strains, locus YKL085W, strain MDH1, hits give low values 0.946 | S. cerevisiae deletion strains, locus YKL160W, strain elf1, hits give low values 1.01 | S. cerevisiae deletion strains, locus YKL190W, strain CNB1, hits give low values 0.991 | S. cerevisiae deletion strains, locus YKR001C, strain vps1, hits give low values 0.997 | S. cerevisiae deletion strains, locus YKR026C, strain gcn3, hits give low values 0.976 | S. cerevisiae deletion strains, locus YKR091W, strain srl3, hits give low values 0.989 | S. cerevisiae deletion strains, locus YLL001W, strain dnm1, hits give low values 0.987 | S. cerevisiae deletion strains, locus YLL026W, hits give low values 0.988 | S. cerevisiae deletion strains, locus YLL041C, strain sdh2, hits give low values 0.997 | S. cerevisiae deletion strains, locus YLR027C, strain aat2, hits give low values 0.995 | S. cerevisiae deletion strains, locus YLR039C, strain RIC1, hits give low values 0.981 | S. cerevisiae deletion strains, locus YLR058C, strain SHM2, hits give low values 0.979 | S. cerevisiae deletion strains, locus YLR102C, strain apc9, hits give low values 0.984 | S. cerevisiae deletion strains, locus YLR113W, strain HOG1, hits give low values 1.07 | S. cerevisiae deletion strains, locus YLR221C, strain rsa3, hits give low values 1 | S. cerevisiae deletion strains, locus YLR258W, strain gsy2, hits give low values 0.98 | S. cerevisiae deletion strains, locus YLR262C, strain YPT6 (second series), hits give low values 0.999 | S. cerevisiae deletion strains, locus YLR262C, strain YPT6, hits give low values 0.962 | S. cerevisiae deletion strains, locus YLR268W, strain sec22, hits give low values 0.973 | S. cerevisiae deletion strains, locus YLR320W, strain mms22, hits give low values 0.99 | S. cerevisiae deletion strains, locus YLR330W, strain CHS5, hits give low values 0.989 | S. cerevisiae deletion strains, locus YLR342W, strain FKS1 (second series), hits give low values 1.1 | S. cerevisiae deletion strains, locus YLR342W, strain FKS1, hits give low values 0.995 | S. cerevisiae deletion strains, locus YLR357W, strain rsc2, hits give low values 0.984 | S. cerevisiae deletion strains, locus YLR370C, strain arc18, hits give low values 0.992 | S. cerevisiae deletion strains, locus YLR371W, strain rom2, hits give low values 0.995 | S. cerevisiae deletion strains, locus YLR384C, strain iki3, hits give low values 0.993 | S. cerevisiae deletion strains, locus YLR418C, strain cdc73, hits give low values 0.961 | S. cerevisiae deletion strains, locus YML016C, strain PPZ1, hits give low values 0.998 | S. cerevisiae deletion strains, locus YML032C, strain rad52, hits give low values 1.02 | S. cerevisiae deletion strains, locus YML120C, strain ndi1, hits give low values 1 | S. cerevisiae deletion strains, locus YML124C, strain tub3, hits give low values 1 | S. cerevisiae deletion strains, locus YMR058W, strain fet3, hits give low values 0.996 | S. cerevisiae deletion strains, locus YMR078C, strain ctf18, hits give low values 0.986 | S. cerevisiae deletion strains, locus YMR125W, strain sto1, hits give low values 0.973 | S. cerevisiae deletion strains, locus YMR129W, hits give low values 0.981 | S. cerevisiae deletion strains, locus YMR205C, strain PFK2, hits give low values 0.951 | S. cerevisiae deletion strains, locus YMR223W, strain ubp8, hits give low values 1.05 | S. cerevisiae deletion strains, locus YMR231W, strain pep5, hits give low values 0.992 | S. cerevisiae deletion strains, locus YMR263W, strain SAP30, hits give low values 0.988 | S. cerevisiae deletion strains, locus YMR307W, strain GAS1, hits give low values 1.06 and 1 | S. cerevisiae deletion strains, locus YNL067W, strain RPL9B, hits give low values 1 | S. cerevisiae deletion strains, locus YNL071W, strain lat1, hits give low values 0.986 | S. cerevisiae deletion strains, locus YNL128W, strain TEP1, hits give low values 0.94 | S. cerevisiae deletion strains, locus YNL153C, strain GIM3, hits give low values 0.981 | S. cerevisiae deletion strains, locus YNL175C, strain NOP13, hits give low values 0.978 | S. cerevisiae deletion strains, locus YNL183C, strain NPR1, hits give low values 0.978 | S. cerevisiae deletion strains, locus YNL197C, strain WHI3, hits give low values 0.982 | S. cerevisiae deletion strains, locus YNL209W, strain ssb2, hits give low values 1 | S. cerevisiae deletion strains, locus YNL224C, strain SQS1, hits give low values 0.992 | S. cerevisiae deletion strains, locus YNL233W, strain BNI4, hits give low values 1 | S. cerevisiae deletion strains, locus YNL248C, strain rpa49, hits give low values 0.999 | S. cerevisiae deletion strains, locus YNL250W, strain rad50, hits give low values 0.999 | S. cerevisiae deletion strains, locus YNL271C, strain bni1, hits give low values 1 | S. cerevisiae deletion strains, locus YNL298W, strain CLA4, hits give low values 0.988 | S. cerevisiae deletion strains, locus YNL307C, strain MCK1, hits give low values 1.02 | S. cerevisiae deletion strains, locus YNL322C, strain KRE1 (second series), hits give low values 1 | S. cerevisiae deletion strains, locus YNL322C, strain KRE1, hits give low values 0.988 | S. cerevisiae deletion strains, locus YNR049C, strain mso1, hits give low values 0.989 | S. cerevisiae deletion strains, locus YNR052C, strain pop2, hits give low values 0.987 | S. cerevisiae deletion strains, locus YOL006C, strain TOP1, hits give low values 1.02 | S. cerevisiae deletion strains, locus YOL012C, strain htz1 1.21 | S. cerevisiae deletion strains, locus YOL147C, strain pex11, hits give low values 0.993 | S. cerevisiae deletion strains, locus YOR001W, strain rrp6, hits give low values 0.997 | S. cerevisiae deletion strains, locus YOR061W, strain CKA2, hits give low values 0.959 | S. cerevisiae deletion strains, locus YOR069W, strain VPS5, hits give low values 0.995 | S. cerevisiae deletion strains, locus YOR070C, strain gyp1, hits give low values 0.993 | S. cerevisiae deletion strains, locus YOR080W, strain dia2, hits give low values 0.993 | S. cerevisiae deletion strains, locus YOR083W, strain WHI5 (second series), hits give low values 0.989 | S. cerevisiae deletion strains, locus YOR083W, strain WHI5, hits give low values 1 | S. cerevisiae deletion strains, locus YOR106W, strain vam3, hits give low values 1 | S. cerevisiae deletion strains, locus YOR136W, strain idh2, hits give low values 0.998 | S. cerevisiae deletion strains, locus YOR144C, strain elg1, hits give low values 0.991 | S. cerevisiae deletion strains, locus YOR184W, strain ser1, hits give low values 1.06 | S. cerevisiae deletion strains, locus YOR231W, strain MKK1, hits give low values 1.06 | S. cerevisiae deletion strains, locus YOR265W, strain rbl2, hits give low values 0.999 | S. cerevisiae deletion strains, locus YOR270C, strain vph1, hits give low values 0.984 | S. cerevisiae deletion strains, locus YOR290C, strain snf2, hits give low values 1.01 | S. cerevisiae deletion strains, locus YOR316C, strain cot1, hits give low values 0.98 | S. cerevisiae deletion strains, locus YPL051W, strain arl3, hits give low values 0.997 | S. cerevisiae deletion strains, locus YPL055C, strain LGE1, hits give low values 0.977 | S. cerevisiae deletion strains, locus YPL078C, strain atp4, hits give low values 0.998 | S. cerevisiae deletion strains, locus YPL106C, strain sse1, hits give low values 0.96 | S. cerevisiae deletion strains, locus YPL240C, strain hsp82, hits give low values 0.982 | S. cerevisiae deletion strains, locus YPL241C, strain CIN2, hits give low values 0.981 and 0.988 | S. cerevisiae deletion strains, locus YPL256C, strain CLN2, hits give low values 1.04 | S. cerevisiae deletion strains, locus YPR119W, strain clb2, hits give low values 0.996 | S. cerevisiae deletion strains, locus YPR141C, strain kar3, hits give low values 0.979 | S. cerevisiae deletion strains, locus YPR163C, strain tif3, hits give low values 0.997 | S. cerevisiae deletion strains, locus YPR167C, strain met16, hits give low values 0.977 | S. cerevisiae deletion strains, strain wtn01, hits give low values 0.969 | S. cerevisiae strains, strain wild type, hits give low values 0.998
